{"source": "PubChem BioAssay", "note": "Activity calls are given as the source filed them.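 How the source made its calls: active means viability loss from added drug above about 55%, and viability with drug at most 40%, in both replicates (limit read from the data, passing the limit was not always enough); inconclusive means both conditions met in only one replicate; inactive means neither replicate meets both conditions.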"}
{"assay": "MRP1 drug-resistance reversers in H69AR cells – cell-based, doxorubicin co-treatment, pilot screen (AID 601)", "conditions": "H69AR cells + 2 uM doxorubicin, CellTiter-Glo, 72 h; at 10 µM; stronger effect = higher value"}
{"smiles": "CCOC(=O)C1CCN(c2c(NC3CCCCCCC3)c(=O)c2=O)CC1", "differential viability (reversal)": "8.71% (inactive)"}
{"smiles": "Cc1c(/C(O)=C2/C(=O)C(=O)N(CCN3CCOCC3)C2c2cccs2)cnn1-c1ccccc1", "note": "(stereo not given)", "differential viability (reversal)": "1.22% (inactive)"}
{"smiles": "c1ccc(CSCc2cn3ccsc3n2)cc1", "differential viability (reversal)": "14.5% (inactive)"}
{"smiles": "O=c1c2ccccc2nc(SCc2cn3ccsc3n2)n1-c1ccc(F)cc1", "differential viability (reversal)": "-13.3% (inactive)"}
{"smiles": "Cc1cnc(C(=O)Nc2ccc(N3CCN(C(=O)OC(C)(C)C)CC3)cc2)cn1", "differential viability (reversal)": "15.1% (inactive)"}
{"smiles": "COc1ccccc1N(C)S(=O)(=O)c1ccc(C(=O)NC2=NCCS2)cc1", "differential viability (reversal)": "-3.23% (inactive)"}
{"smiles": "C/C(N)=C(/C#N)C(=O)COC(=O)c1cc(S(=O)(=O)N2CCCCC2)ccc1C", "differential viability (reversal)": "0.98% (inactive)"}
{"smiles": "O=C(NCc1ccc2c(c1)OCO2)c1ccc(NS(=O)(=O)c2ccc3c(c2)OCCO3)cc1", "differential viability (reversal)": "15.4% (inactive)"}
{"smiles": "Cc1nnc(SCC(=O)NC(C)(C)C)n1CCc1ccccc1", "differential viability (reversal)": "4.22% (inactive)"}
{"smiles": "CC(C)OC(=O)CSc1nnnn1-c1ccc2c(c1)OCCO2", "differential viability (reversal)": "6.42% (inactive)"}
{"smiles": "Cc1sc2nc(SCC(=O)NCc3ccco3)n(CCc3ccccc3)c(=O)c2c1C", "differential viability (reversal)": "-14.2% (inactive)"}
{"smiles": "CC(=O)Nc1ccn(-c2ccccc2)n1", "differential viability (reversal)": "-4.04% (inactive)"}
{"smiles": "O=P(O)(O)C(O)C(F)(F)C(F)(F)C(F)(F)C(F)F", "note": "(stereo not given)", "differential viability (reversal)": "-5.62% (inactive)"}
{"smiles": "COCCn1c(CN2CCN(c3ccccc3F)CC2)nc2c1c(=O)n(C)c(=O)n2C", "differential viability (reversal)": "0.255% (inactive)"}
{"smiles": "O=C(CN1CCN(C2CCCCC2)CC1)Nc1ccccc1-c1ccccc1", "differential viability (reversal)": "7.96% (inactive)"}
{"smiles": "COc1ccc(NC(=O)C23CCC(C)(C(=O)C2)C3(C)C)cc1", "note": "(stereo not given)", "differential viability (reversal)": "2.21% (inactive)"}
{"smiles": "CC(C)(C)c1nc(CN2CCOCC2)ccc1O", "differential viability (reversal)": "4.21% (inactive)"}
{"smiles": "CC(NC(=O)c1ccc2c(c1)OCO2)C(c1cccs1)N1CCOCC1", "note": "(stereo not given)", "differential viability (reversal)": "13.5% (inactive)"}
{"smiles": "Cc1ccccc1NS(=O)(=O)c1cc(C(=O)N2CCCC2)ccc1C", "differential viability (reversal)": "-4.14% (inactive)"}
{"smiles": "O=C(C1CCCO1)N1CCc2ccccc21", "note": "(stereo not given)", "differential viability (reversal)": "-5.42% (inactive)"}
{"smiles": "CCc1ccc(NS(=O)(=O)c2ccc3[nH]cc(C(=O)N4CCCCC4)c(=O)c3c2)cc1", "differential viability (reversal)": "5.6% (inactive)"}
{"smiles": "O=C1COc2ccc(C(=O)COC(=O)CCc3ccc(S(=O)(=O)N4CCOCC4)cc3)cc2N1", "differential viability (reversal)": "-10.4% (inactive)"}
{"smiles": "CC(C)CCNC(=O)C(c1ccco1)N(CC1CCCO1)C(=O)Cn1nnc2ccccc21", "note": "(stereo not given)", "differential viability (reversal)": "1.64% (inactive)"}
{"smiles": "CCOc1ccc(CCNC(=O)CCc2nc(-c3ccc(OC)cc3)no2)cc1OCC", "differential viability (reversal)": "-5.12% (inactive)"}
{"smiles": "COc1cccc(-n2c(C)nc3c(cnn3-c3ccc(Cl)cc3)c2=O)c1", "differential viability (reversal)": "-1.66% (inactive)"}
{"smiles": "CCOC(=O)c1sc2nc(SCC#N)n(CCCN3CCCC3=O)c(=O)c2c1C", "differential viability (reversal)": "-8.2% (inactive)"}
{"smiles": "COc1ccc(-c2nc(SC)n(S(=O)(=O)c3ccccc3)n2)cc1", "differential viability (reversal)": "17.5% (inactive)"}
{"smiles": "CC(=O)NCc1cccc(CNC(C)=O)n1", "differential viability (reversal)": "7.96% (inactive)"}
{"smiles": "Cc1ccc(-c2nc(N)n(C(=O)c3cccnc3)n2)cc1", "differential viability (reversal)": "19.1% (inactive)"}
{"smiles": "CCOCCCNC(=O)c1cc2sc(Cl)cc2n1CC", "differential viability (reversal)": "-44% (inactive)"}
{"smiles": "O=C(COc1ccc(S(=O)(=O)N2CCCC2)cc1Cl)NC1CC1", "differential viability (reversal)": "7.76% (inactive)"}
{"smiles": "O=C(CSc1nc2ccccc2nc1SCC(=O)N1CCOCC1)N1CCOCC1", "differential viability (reversal)": "1.15% (inactive)"}
{"smiles": "CCOc1ccc(/C=N/n2cnnc2)cc1", "differential viability (reversal)": "7.86% (inactive)"}
{"smiles": "COc1cccc2cc(C(=O)N3CCc4ccccc43)c(=O)oc12", "differential viability (reversal)": "4.2% (inactive)"}
{"smiles": "Cc1n[nH]c(C)c1S(=O)(=O)Nc1ccc2c(c1)OCCO2", "differential viability (reversal)": "14.9% (inactive)"}
{"smiles": "O=C(Cn1c(C(=O)NCC2CCCO2)cc2sccc21)c1ccccc1", "note": "(stereo not given)", "differential viability (reversal)": "7.12% (inactive)"}
{"smiles": "Nn1cc(-c2ccccc2)nc1SCC(=O)N1CCN(S(=O)(=O)c2ccccc2)CC1", "differential viability (reversal)": "-0.4% (inactive)"}
{"smiles": "COc1cc(C(N)=O)ccc1OCc1ccccc1", "differential viability (reversal)": "8% (inactive)"}
{"smiles": "CCCCn1c(CN(C)Cc2ccccc2)nc2c1c(=O)n(C)c(=O)n2C", "differential viability (reversal)": "-7.99% (inactive)"}
{"smiles": "CCOc1ccc(-c2nc(S(=O)(=O)c3ccccc3)c(NCc3cccnc3)o2)cc1", "differential viability (reversal)": "6.18% (inactive)"}
{"assay": "MRP1 drug-resistance reversers in H69AR cells – cell-based, doxorubicin co-treatment, pilot screen (AID 601)", "conditions": "H69AR cells + 2 uM doxorubicin, CellTiter-Glo, 72 h; measured here: viability with 2 uM doxorubicin; at 10 µM; stronger effect = lower value", "units": {"viability": "%"}}
{"smiles": "CCOC(=O)C1CCN(c2c(NC3CCCCCCC3)c(=O)c2=O)CC1", "viability": 71}
{"smiles": "Cc1c(/C(O)=C2/C(=O)C(=O)N(CCN3CCOCC3)C2c2cccs2)cnn1-c1ccccc1", "note": "(stereo not given)", "viability": 95}
{"smiles": "c1ccc(CSCc2cn3ccsc3n2)cc1", "viability": 84.6}
{"smiles": "O=c1c2ccccc2nc(SCc2cn3ccsc3n2)n1-c1ccc(F)cc1", "viability": 115}
{"smiles": "Cc1cnc(C(=O)Nc2ccc(N3CCN(C(=O)OC(C)(C)C)CC3)cc2)cn1", "viability": 99.9}
{"smiles": "COc1ccccc1N(C)S(=O)(=O)c1ccc(C(=O)NC2=NCCS2)cc1", "viability": 99.5}
{"smiles": "C/C(N)=C(/C#N)C(=O)COC(=O)c1cc(S(=O)(=O)N2CCCCC2)ccc1C", "viability": 94.8}
{"smiles": "O=C(NCc1ccc2c(c1)OCO2)c1ccc(NS(=O)(=O)c2ccc3c(c2)OCCO3)cc1", "viability": 90.9}
{"smiles": "Cc1nnc(SCC(=O)NC(C)(C)C)n1CCc1ccccc1", "viability": 91.4}
{"smiles": "CC(C)OC(=O)CSc1nnnn1-c1ccc2c(c1)OCCO2", "viability": 82.2}
{"smiles": "Cc1sc2nc(SCC(=O)NCc3ccco3)n(CCc3ccccc3)c(=O)c2c1C", "viability": 54.2}
{"smiles": "CC(=O)Nc1ccn(-c2ccccc2)n1", "viability": 97.6}
{"smiles": "O=P(O)(O)C(O)C(F)(F)C(F)(F)C(F)(F)C(F)F", "note": "(stereo not given)", "viability": 98.1}
{"smiles": "COCCn1c(CN2CCN(c3ccccc3F)CC2)nc2c1c(=O)n(C)c(=O)n2C", "viability": 95.6}
{"smiles": "O=C(CN1CCN(C2CCCCC2)CC1)Nc1ccccc1-c1ccccc1", "viability": 76.7}
{"smiles": "COc1ccc(NC(=O)C23CCC(C)(C(=O)C2)C3(C)C)cc1", "note": "(stereo not given)", "viability": 99.3}
{"smiles": "CC(C)(C)c1nc(CN2CCOCC2)ccc1O", "viability": 96.6}
{"smiles": "CC(NC(=O)c1ccc2c(c1)OCO2)C(c1cccs1)N1CCOCC1", "note": "(stereo not given)", "viability": 91.1}
{"smiles": "Cc1ccccc1NS(=O)(=O)c1cc(C(=O)N2CCCC2)ccc1C", "viability": 88.4}
{"smiles": "O=C(C1CCCO1)N1CCc2ccccc21", "note": "(stereo not given)", "viability": 97.8}
{"smiles": "CCc1ccc(NS(=O)(=O)c2ccc3[nH]cc(C(=O)N4CCCCC4)c(=O)c3c2)cc1", "viability": 84}
{"smiles": "O=C1COc2ccc(C(=O)COC(=O)CCc3ccc(S(=O)(=O)N4CCOCC4)cc3)cc2N1", "viability": 89.4}
{"smiles": "CC(C)CCNC(=O)C(c1ccco1)N(CC1CCCO1)C(=O)Cn1nnc2ccccc21", "note": "(stereo not given)", "viability": 92.8}
{"smiles": "CCOc1ccc(CCNC(=O)CCc2nc(-c3ccc(OC)cc3)no2)cc1OCC", "viability": 99.4}
{"smiles": "COc1cccc(-n2c(C)nc3c(cnn3-c3ccc(Cl)cc3)c2=O)c1", "viability": 78}
{"smiles": "CCOC(=O)c1sc2nc(SCC#N)n(CCCN3CCCC3=O)c(=O)c2c1C", "viability": 84}
{"smiles": "COc1ccc(-c2nc(SC)n(S(=O)(=O)c3ccccc3)n2)cc1", "viability": 80.6}
{"smiles": "CC(=O)NCc1cccc(CNC(C)=O)n1", "viability": 90.1}
{"smiles": "Cc1ccc(-c2nc(N)n(C(=O)c3cccnc3)n2)cc1", "viability": 85.7}
{"smiles": "CCOCCCNC(=O)c1cc2sc(Cl)cc2n1CC", "viability": 72.5}
{"smiles": "O=C(COc1ccc(S(=O)(=O)N2CCCC2)cc1Cl)NC1CC1", "viability": 93.2}
{"smiles": "O=C(CSc1nc2ccccc2nc1SCC(=O)N1CCOCC1)N1CCOCC1", "viability": 94.5}
{"smiles": "CCOc1ccc(/C=N/n2cnnc2)cc1", "viability": 88.9}
{"smiles": "COc1cccc2cc(C(=O)N3CCc4ccccc43)c(=O)oc12", "viability": 90}
{"smiles": "Cc1n[nH]c(C)c1S(=O)(=O)Nc1ccc2c(c1)OCCO2", "viability": 89.3}
{"smiles": "O=C(Cn1c(C(=O)NCC2CCCO2)cc2sccc21)c1ccccc1", "note": "(stereo not given)", "viability": 83.2}
{"smiles": "Nn1cc(-c2ccccc2)nc1SCC(=O)N1CCN(S(=O)(=O)c2ccccc2)CC1", "viability": 102}
{"smiles": "COc1cc(C(N)=O)ccc1OCc1ccccc1", "viability": 90.8}
{"smiles": "CCCCn1c(CN(C)Cc2ccccc2)nc2c1c(=O)n(C)c(=O)n2C", "viability": 79.6}
{"smiles": "CCOc1ccc(-c2nc(S(=O)(=O)c3ccccc3)c(NCc3cccnc3)o2)cc1", "viability": 91.4}
